About 220 (9.2%) of roughly 2,400 compounds were called active. The list comes from a sample in which actives are over-represented; it also holds similar structures and randomly drawn compounds. Unmarked numbers belong to inactive results.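 Rule for the calls: active = signal change above the mean of dofetilide-free buffer controls plus 3 SD, so a positive margin; inactive = the rest.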

The experiment is described as follows: thallium signal changes without hERG – cell-based, CHO-K1 parental line, FluxOR thallium flux, counter-screen for hERG block protection project, confirmation (AID 1839).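 Note: compounds applied alone with no dofetilide to cells lacking hERG.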 The conditions noted are these: CHO-K1 parental cells, FluxOR thallium flux fluorescence; at 10 µM.
Consider `COc1ccc(/C=N/NC(=O)c2ccncc2)cc1CN1CCCc2ccccc21`, for which the signal change vs control minus 3*SD hit threshold (margin above threshold, higher = more increase) is -40.9%.
Turning to `CCN(CC)c1ccc(NC(=S)NC(=O)c2cccs2)cc1`, the signal change vs control minus 3*SD hit threshold (margin above threshold, higher = more increase) was -20.8%.
For the compound `CCOc1ccc(NC(=O)CSc2nc3nc(C)cc(C)n3n2)cc1`, the signal change vs control minus 3*SD hit threshold (margin above threshold, higher = more increase) is -31.5%.
On to `COc1ccccc1C(=O)Nc1ccc(C(=O)N2CCCC2)cc1`, for which the signal change vs control minus 3*SD hit threshold (margin above threshold, higher = more increase) is -13%.
As for `CN(C(=O)CSc1ncnc2sc(-c3ccccc3)cc12)C1CCS(=O)(=O)C1` (stereo not given), the signal change vs control minus 3*SD hit threshold (margin above threshold, higher = more increase) is 24.3% (active).
`Cc1nc(-c2ccccc2)cn(O)c1=O`: the signal change vs control minus 3*SD hit threshold (margin above threshold, higher = more increase) was -14.6%.
For `CCn1c(O)c(N=NC(=O)CNC(=O)c2ccccc2F)c2ccccc21` the value was -28.7%.
Regarding `CCCCN1C(=O)/C(=C2/Sc3ccc(Cl)cc3N2CC)SC1=S`, the signal change vs control minus 3*SD hit threshold (margin above threshold, higher = more increase) is -39.8%.
Take `O=c1[nH]c(C(Cl)(Cl)Cl)nc2ccc3ccccc3c12`: the signal change vs control minus 3*SD hit threshold (margin above threshold, higher = more increase) is -12%.
In the case of `CC1Cc2ccccc2N1C(=S)NC(=O)c1ccco1` (stereo not given), the signal change vs control minus 3*SD hit threshold (margin above threshold, higher = more increase) was -28.6%.
For `Cc1sc2ncnc(SCC(=O)NC(=O)c3cccn3C)c2c1C` the value was -30.1%.
Turning to `Oc1c(Br)cc(Cl)cc1C=Nc1ccccc1Br`, the signal change vs control minus 3*SD hit threshold (margin above threshold, higher = more increase) was -1.8%.
Turning to `CCOC(=O)C1CCN(C(=O)COC(=O)c2nn(C)c(=O)c3ccccc23)CC1`, the signal change vs control minus 3*SD hit threshold (margin above threshold, higher = more increase) was -33.9%.
In the case of `Cc1c(C#N)c(O)[nH]c(=O)c1N=Nc1ccc(Br)cc1C(=O)O`, the signal change vs control minus 3*SD hit threshold (margin above threshold, higher = more increase) was -28.4%.
In the case of `CC(C)COc1ccc(-c2nn(-c3ccccc3)cc2C(=O)Nc2nccs2)cc1`, the signal change vs control minus 3*SD hit threshold (margin above threshold, higher = more increase) is -25.4%.
For `COc1cccc(NC(=O)CSCc2n[nH]c(=O)[nH]2)c1`, the signal change vs control minus 3*SD hit threshold (margin above threshold, higher = more increase) is -30%.
For `CC1CCCCC1NC(=S)NC(=O)c1cccs1` (stereo not given) the value was 3.7% (active).
Turning to `CCn1c(=S)[nH]c2sc3c(c2c1=O)CCCC3`, the signal change vs control minus 3*SD hit threshold (margin above threshold, higher = more increase) was 8.5% (active).
Consider `O=C(NC(=S)Nc1ccccc1Br)c1ccco1`, for which the signal change vs control minus 3*SD hit threshold (margin above threshold, higher = more increase) is -14.3%.
In the case of `CC(=O)Cn1c(=O)c2c(nc3n2CCCN3Cc2ccccc2)n(C)c1=O`, the signal change vs control minus 3*SD hit threshold (margin above threshold, higher = more increase) was -25.8%.
For `CC[C@@H](C(=O)[C@@H](C)[C@@H](O)[C@H](C)CCc1ccc(C)c(O)c1C(=O)O)[C@H]1O[C@](CC)([C@H]2CC[C@](O)(CC)[C@H](C)O2)C[C@@H]1C` the value was 58.8% (active); for `O=C(NC(=S)N1CCCc2ccccc21)c1ccc(Br)cc1`, -8.9%.
As to `O=[N+]([O-])c1ccc(Nc2ccc(Cl)cc2)nc1`, the signal change vs control minus 3*SD hit threshold (margin above threshold, higher = more increase) was -22%.
As for `COc1ccc(NC(=O)c2cn(-c3ccccc3)nc2-c2ccncc2)cc1`, the signal change vs control minus 3*SD hit threshold (margin above threshold, higher = more increase) was -28.9%.
For `CCc1nc2sc3c(c2c(=S)[nH]1)CC(C)(C)OC3` the value was -18.6%; for `O=C(O)CCCN1C(=O)C2C3c4ccccc4C(c4ccccc43)[C@@H]2C1=O` (stereo not given in full), -37.1%; for `S=c1nc(Cc2ccccc2)[nH]c2ccccc12`, 36% (active).
For the compound `COc1ccc(C(CC(=O)O)NC(=O)C(c2ccccc2)c2ccccc2)cc1` (stereo not given), the signal change vs control minus 3*SD hit threshold (margin above threshold, higher = more increase) is -32.8%.
For `O=C(NC(=S)N(Cc1ccccc1)Cc1ccccc1)c1ccccc1F` the value was -6.4%.
Turning to `C=CCn1c(SCC(N)=O)nc2scc(-c3ccc(C)o3)c2c1=O`, the signal change vs control minus 3*SD hit threshold (margin above threshold, higher = more increase) was -20.7%.
As for `CC(=O)Oc1c(-c2ccc(Br)o2)oc2ccccc2c1=O`, the signal change vs control minus 3*SD hit threshold (margin above threshold, higher = more increase) was 63.5% (active).
`CC(=O)NC(CSC(CC(=O)c1ccco1)c1ccc(C)cc1)C(=O)O` (stereo not given): the signal change vs control minus 3*SD hit threshold (margin above threshold, higher = more increase) is -32.8%.
In the case of `O=C(NC(=S)NCc1ccccc1)c1cccs1`, the signal change vs control minus 3*SD hit threshold (margin above threshold, higher = more increase) was -11.1%.
For `CC(C)(C)C1(O)CC(C(F)(F)F)=NN1C(=O)Cc1ccc([N+](=O)[O-])cc1` (stereo not given) the value was -27%; for `CCOc1ccc2nc(/N=C/c3c(C)[nH]n(-c4ccc(C)cc4)c3=O)sc2c1`, 33.5% (active); for `C=CCn1c(=S)[nH]c2sc3c(c2c1=O)CCC3`, -7.2%.
Take `COCCn1c(=S)[nH]c2sc3c(c2c1=O)CCC(C)C3` (stereo not given): the signal change vs control minus 3*SD hit threshold (margin above threshold, higher = more increase) is 18.3% (active).
For the compound `Fc1cccc2sc(Nc3nc4c(F)cccc4s3)nc12`, the signal change vs control minus 3*SD hit threshold (margin above threshold, higher = more increase) is -6.3%.
As for `Cc1cc2[nH]c(=O)c(=O)[nH]c2cc1S(=O)(=O)N1CCN(c2cccc(C)c2C)CC1`, the signal change vs control minus 3*SD hit threshold (margin above threshold, higher = more increase) is -25%.
`CC(Nc1ccc(F)cc1)=[N+](C)CCNS(=O)(=O)c1ccc(Cl)cc1`: the signal change vs control minus 3*SD hit threshold (margin above threshold, higher = more increase) is -34.8%.
Consider `CCC(=O)N1CCN(c2nc(CC)nc3sc4c(c23)CCCC4)CC1`, for which the signal change vs control minus 3*SD hit threshold (margin above threshold, higher = more increase) was -56%.
As for `COCCn1c(=S)[nH]c2sc3c(c2c1=O)CCCC3`, the signal change vs control minus 3*SD hit threshold (margin above threshold, higher = more increase) is -5.6%.
In the case of `Nc1ccc2c(c1)C(=O)C(=O)c1ccccc1-2`, the signal change vs control minus 3*SD hit threshold (margin above threshold, higher = more increase) was -22.4%.
On to `CC(C)c1ccc(/C=N/n2c(COc3ccccc3)n[nH]c2=S)cc1`, for which the signal change vs control minus 3*SD hit threshold (margin above threshold, higher = more increase) was -21.3%.
As to `NC(=O)c1nn2c(C(F)(F)F)cc(-c3ccccc3)nc2c1Br`, the signal change vs control minus 3*SD hit threshold (margin above threshold, higher = more increase) is -26%.
For `CC(NC(=O)NC1CCCCC1)c1ccccc1` (stereo not given), the signal change vs control minus 3*SD hit threshold (margin above threshold, higher = more increase) was -8.9%.
As to `O=C(NC(=S)N1CCN(c2ccccc2)CC1)c1ccccc1`, the signal change vs control minus 3*SD hit threshold (margin above threshold, higher = more increase) was -8.7%.
With `O=C1C2C3C=CC(C4CC34)C2C(=O)N1/N=C/c1ccc(-c2ccc(F)cc2[N+](=O)[O-])o1` (stereo not given), the signal change vs control minus 3*SD hit threshold (margin above threshold, higher = more increase) was -30.5%.
For `CCOc1ccc(C(=O)NC(=S)N(Cc2ccccc2)Cc2ccccc2)cc1` the value was -15.4%; for `CCCc1cc(C(=O)NNC(=S)Nc2cccc(C)c2)cs1`, -32.4%.

Values taken from PubChem BioAssay AID1839 (Johns Hopkins Ion Channel Center, 2009).
